# Shown are actives, neighbours in structure and some others; about 3.1% of the full set was active somewhere.
# PMP22 txn – PMP22 gene transcription modulation. 2% of 43,000 active. S16 Pmp22-F2sN Schwann cells, FLuc/NLuc coincidence luminescence, 24 h. Potency, µM (highest dose often 57.5 µM), inactives show top-dose activity change, negative = inhibition, most hits filed as inhibitors. AID 1508649; active means clear falling dose curves in both reporters; inconclusive means both reporters move, but less clearly or upward; inactive means either reporter flat; the % is the NLuc reporter signal
#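 Luminescent read-out of sequential FLuc and NLuc signals from a reporter embedded in the Pmp22 3' UTR of S16 Schwann cells, taken after 24 h compound exposure at 37C; compounds reducing both signals score as inhibitors of expression.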
# SKOV3 invasion – blocks SKOV3ip1 adhesion and invasion in omental model. SKOV3ip1-GFP adhesion/invasion on 3D omental model, fluorescence. Potency, µM (doses to about 45.8 µM), for inactives: at the highest dose activity change, negative = inhibition, usual class: inhibitors. 0.1% of 46,000 active. AID 1963576;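 further: plate controls were DMSO wells for no effect and tomatine positive control wells for full effect; nearly all actives have a fitted effect of over 65% in size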
#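 qHTS, 4-pt dose (0.36-46 umol/L); SKOV3ip1-GFP, 1,200 cells/well, no FBS; primary omental fibroblast/mesothelial co-culture 48 h pre-grown; 2 h RT + 16 h 37 C; PBS wash, 4% PFA; GFP count 488/509 nm.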
# p53null 39C tox – selectivity test: cytotoxicity in p53 null cells, nonpermissive temperature | 0.97% of 55,000 active | Potency, µM (top dose mostly 46.1 µM), inactives show top-dose activity, negative = cell killing, usual class: cytotoxic | H1299 p53-null (neo) cells, 39C, ATPlite viability, 24 h;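 further: 0% = DMSO only and -100% = full killing by 100 µM tamoxifen; nearly all actives have a fitted effect of over 50% in size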
#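 Luminescent ATP signal reported cell survival after H1299 lines (neo, p53 null; or p53 A138V) received up to 46 uM compound and 24 hr incubation at 39C.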
# pS6 MEF inh – mTORC1 pathway inhibition measured by phospho-rpS6. Potency, µM (series often up to 38.3 µM), without a hit: top-dose activity change, negative = inhibition, hits mostly inhibitors. Tsc2-/- p53-/- MEF, phospho-rpS6 immunofluorescence/PI, 24 h. 0.78% of 44,000 active;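 further: plate controls were DMSO for no effect and rapamycin for full effect; nearly all actives have a fitted effect of over 50% in size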
#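 Immunofluorescence of rpS6 phosphorylation in Tsc2-/-, p53-/- MEFs after 24 h compound exposure, normalized to propidium iodide signal. Activity is expressed as % positive cells, thresholded with 7.5 nM rapamycin.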
# S16 viability – toxic to S16 Pmp22-F2sN Schwann cells | Potency, µM (titrated, usually from 57.5 µM), for inactives: at the highest dose activity change, negative = cytotoxicity, usual class: cytotoxic | 0.48% of 43,000 active | S16 Pmp22-F2sN Schwann cells (luciferase reporters placed in the Pmp22 gene) viability, CellTiter-Glo, 24 h; further: nearly all actives have a fitted effect of over 65% in size
#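 Rat S16 Schwann reporter line, 24 h treatment with library compounds delivered at 23 nL per well. Cell viability by CellTiter-Glo luminescence.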
# p53null 32C kill – kills p53 null cells at the permissive temperature; 0.62% of 55,000 active; Potency, µM (series often up to 46.1 µM), without a hit: at the highest dose activity change, negative = cytotoxicity, most hits filed as cytotoxic; AID 903; H1299-neo p53 null cells, ATP luminescence, 24 h, 32C;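 further: 0% = DMSO only and -100% = full killing by 100 µM tamoxifen; nearly all actives have a fitted effect of over 55% in size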
#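 ATP-content luminescence in p53-null H1299-neo cells after 24 h compound exposure (up to 46 uM) at 32C permissive temperature; 0% and 100% killing set by DMSO and 100 uM tamoxifen; Hill-equation AC50.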
# Active calls of the source: *; i = inactive; ? = inconclusive; . = not tested or not shown; [ ] = remark or other dose. Unless noted, the call rests on the fitted dose curve; in most records, active means well fitted curve in the direction sought with a large enough effect; inconclusive means small, poorly fitted or top-dose-only effect, or another doubt; inactive means no such curve, though single readings can be large; an effect the other way counts as inactive or inconclusive. Unless noted, on the % scale 0 is the no-effect control and ±100 the full control effect; potency means the concentration at half of the fitted maximal effect.
SMILES,PMP22 txn,SKOV3 invasion,p53null 39C tox,pS6 MEF inh,S16 viability,p53null 32C kill
CCOC(=O)c1ccc(Nc2nc(C(=O)OCC)nc3ccccc23)cc1,?,-0.9%,-6.2%,-16.1%,22.6%,-6.2%
CC(C)(C)c1ccc(/C=C/C(=O)Nc2ccc(S(N)(=O)=O)cc2)cc1,?,-13.9%,?,-18.5%,?,25.1µM*
CNC(=O)CN1CCC(Oc2cc3c(Nc4cccc(Cl)c4F)ncnc3cc2OC)CC1,.,-20.6%,.,.,.,.
COc1cc(-c2nn(C3CCC(N4CCN(C(C)=O)CC4)CC3)c3ncnc(N)c23)ccc1NC(=O)c1cc2ccccc2n1C (stereo unspecified),.,0.8%,.,.,.,.
CCCCS(=O)(=O)c1oc(-c2cccs2)nc1S(=O)(=O)c1ccc(F)cc1,3.03µM*,?,55.2%,2.07µM*,2.82µM*,22.5%
CCCCS(=O)(=O)c1oc(-c2ccc(F)cc2)nc1S(=O)(=O)c1ccccc1,2.38µM*,?,?,2.93µM*,4.47µM*,17.8µM*
Cc1ccc2nc(/C(C#N)=C/c3cccc(Br)c3)[nH]c2c1,?,-1.4%,-24.8%,18.5µM*,?,-20.8%
COc1ccc(C)cc1S(=O)(=O)NCC(c1cccs1)S(=O)(=O)c1ccc(C)cc1 (stereo unspecified),?,-2.5%,10.1%,-6.6%,25.1µM*,17.4%
CCCC(=O)OC1=CN(Cc2ccccc2)S(=O)(=O)c2ccccc21,-10.9%,0.6%,0.8%,16.5µM*,2.6%,-3.1%
Oc1ccccc1CNc1cnc2ccccc2c1,.,.,-12.6%,.,.,-3.7%
CCOc1ccc(NC(=O)c2nc(S(=O)(=O)Cc3ccccc3F)ncc2Cl)cc1,1.34µM*,?,?,3.69µM*,5.01µM*,-19.4%
Cc1ccc(-c2c(C)n3c4c(=O)n(C)c(=O)n(C)c4nc3n2CCCO)cc1,?,9.8%,-11.7%,-4.5%,31.6µM*,-6.5%
COc1ccc(NC(=O)CCS(=O)(=O)c2nc(-c3cccs3)cc(C(F)(F)F)n2)cc1OC,?,?,103.3%,13.1µM*,?,36.1%
CCS(=O)(=O)c1ncc(Cl)c(C(=O)N(Cc2ccccc2)Cc2ccco2)n1,3.18µM*,i,?,3.29µM*,3.55µM*,?
CCOc1ccccc1CNS(=O)(=O)c1cc(-c2onc(C)c2C)ccc1OC,?,-1.8%,-6.8%,-4.0%,?,-5.2%
CCCCNC(=O)c1ccc2c(c1)N=C(CC)c1ccccc1S2,12.4µM*,5.8%,?,?,?,-2.6%
CC(C)NC(=O)Cn1c(=O)nc(-c2ccccc2F)c2cc(Cl)ccc21,-6.3%,-7.9%,-19.3%,0.0%,4.5%,-9.9%
C=C(C)[C@@H]1CC[C@]2(C)CC[C@]3(C)[C@H](CC[C@@H]4[C@@]5(C)CC[C@H](O)C(C)(C)[C@H]5CC[C@]43C)[C@@H]12,.,-3.1%,.,.,.,.
COc1ccc(-c2cc(C(F)(F)F)nc(NCCc3ccccc3)n2)cc1,-63.2%,-6.2%,-21.8%,0.0%,?,-6.6%
CCN(CC)CCOc1ccc(C(=C(Cl)c2ccccc2)c2ccccc2)cc1,.,3.7%,.,.,.,.
CCCCN1C(C(=O)c2ccccc2)=C(OC(C)=O)c2ccccc2S1(=O)=O,?,-10.1%,5.01µM*,?,?,?
Cc1csc(NC(=O)c2sc3nc4c(c(C(F)(F)F)c3c2N)CCC4)n1,.,19.1%,.,.,.,.
C#CCN(C)CC1=Cc2ccccc2Oc2ccccc21,.,-15.2%,.,.,.,.
Cc1ccc(C2c3c(-c4ccccc4O)n[nH]c3C(=O)N2CCCO)cc1 (stereo unspecified),-16.0%,-2.8%,10.8%,?,-5.0%,6.9%
CC(C)(OCc1nn(Cc2ccccc2)c2ccccc12)C(=O)O,.,3.8%,.,.,.,.
SMILES,PMP22 txn,SKOV3 invasion,p53null 39C tox,pS6 MEF inh,S16 viability,p53null 32C kill
c1cc(N[C@@H]2CCNC2)nc(-c2cnc3ccc(-c4cn[nH]c4)cn23)c1,.,3.3%,.,.,.,.
COc1cc(OC)c(N(C)C(=O)CSc2c3c(nc4ccc(Cl)cc24)CCCC3)cc1Cl,?,-9.8%,20µM*,-1.3%,-3.5%,32.7%
COC(=O)c1c(C)oc2ccc(N(C(=O)c3ccncc3)S(=O)(=O)c3cc(C)ccc3C)cc12,12.1µM*,i,90.7%,?,?,77.8%
CC(C)(C)c1ccc(C(=O)Nc2nnc3n2CCS3)cc1,?,i,?,?,-22.0%,10µM*
CC(C)N(CCCNC(=O)Nc1ccc(C(C)(C)C)cc1)C[C@H]1O[C@@H](n2cc(Br)c3c(N)ncnc32)[C@H](O)[C@H]1O,.,-26.0%,.,.,.,.
CCCCN(C)CC(O)Cn1cc(/C=C/C(=O)c2ccc(OC)c(OC)c2)c2ccccc21 (stereo unspecified),?,-22.2%,12.6µM*,?,-23.9%,?
COc1ccccc1NC(=O)c1c(NCc2ccc(C)o2)sc2c1CCCCC2,14.1µM*,i,19.6%,?,4.8%,?
CC(C)(C)[C@H](NC(=O)c1ccc(N)c(Cl)c1)C(=O)N1CCC[C@@H]1C(=O)N[C@H](C#N)CC(=O)O,.,12.1%[3.51 µM],.,.,.,.
CCCCCNC(=O)N1CCC(CN(Cc2ccc(Cl)cc2)Cc2ccc([N+](=O)[O-])s2)C1 (stereo unspecified),.,12.1%,.,.,.,.
CCc1ccccc1-n1nnc(-c2nc(-c3ccccc3F)no2)c1C,?,i,-22.8%,0.9%,2.3%,?
Cc1cc(Nc2cccc(Cl)c2)nc2ccc(NC(=O)c3cccnc3)cc12,?,i,25.1µM*,-3.2%,?,?
CCN1CCC(N(Cc2ccc3c(c2)OCO3)C(=O)Nc2ccccc2OC)CC1,8.1%,1.0%,-10.1%,-17.1%,0.9%,-0.9%
CCn1c(=O)c(C(=O)Nc2ccc(C(C)=O)cc2)nc2ccccc21,3.6%,i,10µM*,-1.5%,-5.7%,10µM*
Cc1cccc(N2CCN(c3ncnc4onc(C)c34)CC2C)c1 (stereo unspecified),11.3µM*,-3.6%,?,-1.8%,?,?
O=C(NCCCN1CCN(c2ccccc2F)CC1)C1COc2ccccc2C1 (stereo unspecified),-21.6%,6.3%,1.0%,-0.6%,-3.4%,-5.5%

# Source: PubChem BioAssay (National Center for Advancing Translational Sciences (NCATS))
